We go through 40 molecules from PubChem BioAssay (Tox21).

The structures appear in SMILES notation. Several values for one entry are separate records, joined by “and”; a condition that tells them apart may be missing. Equal entries are not always repeated. Inconclusive results are not listed. Entries that show only a call come without a potency. Activity calls are given as the source filed them. Calls follow the shape of the dose curve; as a rule, active = well fitted cell-killing curve with a large enough effect in the repeat runs; inconclusive = weak or mixed curves, or effect the other way; inactive = no such curve, though single readings can be large or run the other way.
Potency is read from the fitted curve at half-maximal effect.

The nature of the assay: qHTS assay to identify small molecule antagonists of the retinoid-related orphan receptor gamma (ROR-gamma) signaling pathway - cell viability counter screen (AID 1159520). Also: nearly all actives have a fitted effect of over 50% in size. Conditions: Tet-on RORgamma CHO cells viability, ATP luminescence, 16 h; series mostly up to 92.4 µM. The source says: U.S. Tox21 Program National Center for Advancing Translational Sciences [NCATS] NIH Chemical Genomics Center [NCGC] U.S. Environmental Protection Agency [EPA] National Institutes of Environmental Health Sciences [NIEHS] National Toxicology Program [NTP] U.S. Food and Drug Administration [FDA] Tox21 Assay Overview: Nuclear steroid hormone receptors are involved in many biological processes including inflammatory responses, cell proliferation, and apoptosis. Environmental factors or compounds disrupting these nuclear receptor pathways and gene expression may promote susceptibility to immunotoxicants and autoimmune diseases. One important group of these expression factors are the retinoid-related orphan receptors. To assess compounds that may interfere with the retinoid-related orphan receptor gamma (ROR-gamma) transcription factor, a cell-based luciferase assay was used. The CHO cell-based assay utilizes a TET-inducible ROR expression factor and ROR response element-LUC reporter gene. Reporter gene activity was induced using Doxycycline Hyclate and measured after 16 hr incubation. Tet-on ROR gamma CHO cells were used to screen against the Tox21 10K compound library for cytotoxicity by measuring the viability of the cells based on the quantitation of the ATP.
Tox21 Assay Protocol Summary: Tet-on ROR gamma CHO cells were dispensed at 1,000 cells in 4 uL of culture medium per well into white wall/solid bottom 1536-well plates using a Multidrop Combi (Thermo Scientific, Waltham, MA) dispenser. Following incubation at 37 C and 5% CO2 for 4 hr, 23 nL of compounds dissolved in DMSO, positive controls or DMSO only were transferred by a Pintool station (Kalypsys, San Diego, CA) and after 2 hr incubation at 37 C, one ul of 1 uM (final concentration) of Doxycycline Hyclate was added to all the wells by using a Flying Reagent Dispenser (FRD) (Aurora Discovery, San Diego, CA). After 16 hr incubation at 37 C and 5% CO2, 5 uL of CellTiter-Glo reagent (Promega Corporation, Madison, WI) was added to each assay plate using FRD. After 30 min incubation at room temperature, luminescence was quantified on a ViewLux plate reader (Perkin Elmer, Waltham, MA).
Background: In qHTS, concentration-response curves come from the screen itself.
Consider `CCOP(=O)(OCC)Oc1nc(Cl)c(Cl)cc1Cl`, for which the Potency result is “inactive”.

On to `COP(=S)(OC)Oc1nc(Cl)c(Cl)cc1Cl`, for which the Potency result was “inactive”.

With `N#Cc1ccc(N(CC(N)=O)CC(F)(F)F)cc1C(F)(F)F`, the Potency entry is “inactive”.

Consider `CCC1(CC)C(=O)N=C(O)NC1=O`, for which the Potency result was “inactive”.

For the molecule `[Cl-].[Cl-].[Cl-].[Yb+3]`, the Potency entry is “inactive”.

In the case of `Cc1cccc(Cc2cnc[nH]2)c1C`, the Potency result was “inactive”.

Regarding `Cc1cnc2c(C(=O)O)c(Cl)ccc2c1`, the Potency entry was “inactive”.

Turning to `COc1ccc2c3c1O[C@H]1[C@H](O)CC[C@H]4[C@@H](C2)N(C)CC[C@@]341`, the Potency entry is “inactive”.

On to `CC[C@H](C)[C@H]1O[C@]2(C=C[C@@H]1C)C[C@@H]1C[C@@H](C/C=C(\C)[C@@H](O[C@H]3C[C@H](OC)[C@@H](O[C@H]4C[C@H](OC)[C@@H](NC)[C@H](C)O4)[C@H](C)O3)[C@@H](C)/C=C/C=C3\CO[C@@H]4[C@H](O)C(C)=C[C@@H](C(=O)O1)[C@]34O)O2`, for which the Potency was 13.7 µM (active).

Take `CC[N+]1(CC)CCC(OC(=O)C(O)(c2ccccc2)c2ccccc2)C1` (stereo not given): the Potency result is “inactive”.

`CC1(C)[C@H](/C=C2\CCSC2=O)[C@@H]1C(=O)OCc1coc(Cc2ccccc2)c1`: the Potency result is “inactive”.

In the case of `CCCCc1ccccc1`, the Potency result was “inactive”.

On to `CN1CCc2cc(Cl)c(O)cc2[C@H]2c3ccccc3CC[C@@H]21`, for which the Potency entry is “inactive”.

For `Clc1ccc(C2(Cn3cncn3)OCCO2)c(Cl)c1`, the Potency result is “inactive”.

In the case of `O=[N+]([O-])c1ccccc1-c1ccccc1`, the Potency entry was “inactive”.

Regarding `CN1[C@@H]2CC[C@H]1CC(O)C2` (stereo not given in full), the Potency entry is “inactive”.

With `CCN(CC)C(=O)N[C@@H]1C=C2c3cccc4[nH]cc(c34)C[C@@H]2N(C)C1`, the Potency result is “inactive”.

Turning to `Oc1cc(Cl)c(Cl)c(Cl)c1Cl`, the Potency was 53.2 µM (active).

Take `Nc1nc(N)c(N)c(N)n1`: the Potency result was “inactive”.

`CCCCN(CCCC)C(=S)S`: the Potency entry was “inactive”.

As for `Cc1nn(-c2cc(NS(C)(=O)=O)c(Cl)cc2Cl)c(=O)n1C(F)F`, the Potency result was “inactive”.

Regarding `Oc1cc(Cl)cc(Cl)c1`, the Potency result was “inactive”.

Regarding `CC(C)NCC(O)c1ccccc1Cl` (stereo not given), the Potency result was “inactive”.

For `[O]=[Cr](=[O])([OH])[O][Cr](=[O])(=[O])[OH]`, the Potency was 5.5 µM (active) and 2.43 µM (active).

As to `CCOP(=O)(Sc1ccccc1)Sc1ccccc1`, the Potency result was “inactive”.

Consider `CC(Cl)CCl` (stereo not given), for which the Potency result is “inactive”.

For the molecule `ClC1=C(Cl)[C@]2(Cl)[C@@H]3[C@H]4C[C@H]([C@@H]5O[C@H]45)[C@@H]3[C@@]1(Cl)C2(Cl)Cl`, the Potency result was “inactive”.

As to `C[C@@H]1CC2=CC(=O)CC[C@@H]2[C@H]2CC[C@@]3(C)[C@@H](CC[C@]3(C)O)[C@@H]21`, the Potency entry is “inactive”.

For `CCC[CH2][Sn]([CH2]CCC)([CH2]CCC)[O][Sn]([CH2]CCC)([CH2]CCC)[CH2]CCC`, the Potency was 0.336 µM (active).

Take `CN=C=O`: the Potency entry was “inactive”.

For `C=CC(=C)C`, the Potency result is “inactive”.

Consider `CC(C)N(C(=O)CCl)c1ccccc1`, for which the Potency was 27.3 µM (active) and 30.6 µM (active).

Take `CCC[CH2][Sn]([CH2]CCC)([CH2]CCC)[CH2]CCC`: the Potency was 10.9 µM (active).

With `Cc1c([N+](=O)[O-])c(C)c([N+](=O)[O-])c(C(C)(C)C)c1[N+](=O)[O-]`, the Potency entry was “inactive”.

As for `CCN(CC)CCc1c[nH]c2ccccc12`, the Potency entry is “inactive”.

On to `Clc1ccc(C(Cl)(Cl)Cl)cc1Cl`, for which the Potency is 53.3 µM (active).

For the molecule `ClSC(Cl)(Cl)Cl`, the Potency result is “inactive”.

Consider `NC(=O)C(Cl)Cl`, for which the Potency entry was “inactive”.

Take `ClCBr`: the Potency entry is “inactive”.

With `OCC(Br)CBr` (stereo not given), the Potency result was “inactive”.
